Results reported in PubChem BioAssay AID720648 (The Scripps Research Institute Molecular Screening Center, 2013).
“And” between values parts separate entries of the source, which are not always exact repeats. Equal entries are not always repeated. In all, about 370,000 compounds went through this assay and about 3,100 (0.84%) were called active.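 The calls were made as follows: active = inhibition above the mean of compounds lying between control limits plus 3 SD, set per campaign (cut at about 8.5% in these data); inactive = the rest.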 The entries come from a sample that favours actives as a whole. Some structures have more than one record in an assay (separate samples or runs), and their calls can disagree.

Biological target: Disintegrin and metalloproteinase domain-containing protein 17 (Homo sapiens) (UniProt P78536)
Experiment: ADAM17 inhibitors, primary screen, biochemical, QFRET (AID 720648);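 also: 0% = DMSO-only wells as the low control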
Settings: recombinant ADAM17, EDANS/DABCYL FRET peptide cleavage; at 6.95 µM; stronger effect = higher value

Sequence of Disintegrin and metalloproteinase domain-containing protein 17 (Homo sapiens) (P78536 215-824 limits assumed): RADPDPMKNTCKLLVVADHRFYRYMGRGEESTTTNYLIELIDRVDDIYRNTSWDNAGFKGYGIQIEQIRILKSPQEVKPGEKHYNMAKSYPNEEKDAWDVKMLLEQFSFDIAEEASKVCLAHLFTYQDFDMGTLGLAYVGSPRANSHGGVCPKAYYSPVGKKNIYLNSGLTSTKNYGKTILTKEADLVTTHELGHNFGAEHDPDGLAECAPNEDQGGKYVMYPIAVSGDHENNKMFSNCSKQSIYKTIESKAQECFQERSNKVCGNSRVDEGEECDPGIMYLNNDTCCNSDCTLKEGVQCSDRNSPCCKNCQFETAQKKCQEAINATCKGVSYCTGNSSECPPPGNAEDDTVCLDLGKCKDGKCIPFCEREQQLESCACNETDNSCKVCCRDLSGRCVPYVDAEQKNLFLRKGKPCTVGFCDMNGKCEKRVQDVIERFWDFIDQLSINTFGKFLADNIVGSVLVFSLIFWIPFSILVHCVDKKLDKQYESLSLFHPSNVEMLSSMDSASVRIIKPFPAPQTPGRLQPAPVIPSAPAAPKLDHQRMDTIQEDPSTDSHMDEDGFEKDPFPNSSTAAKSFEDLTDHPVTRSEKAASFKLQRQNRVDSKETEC

SMILES	inhibition
COc1cccc(CNC(C)C(=O)Nc2ccc(S(=O)(=O)N3CCCC3)cc2)c1 (centres undefined)	-0.82% (inactive)
CC(C)C(=O)Nc1cccc(NC(=S)NC(=O)C(c2ccccc2)c2ccccc2)c1	9.39% (active)
Cc1ccc(-n2c(SCC(=O)Nc3ccc(S(=O)(=O)Nc4nccs4)cc3)nnc2-c2ccccn2)cc1	2.5% (inactive)
C=C(C)C#CC(Cc1ccccc1)N(CC1CC1)/C(N)=N/C(=O)OCc1ccccc1 (centres undefined)	-26.4% (inactive)
O=C(CN1CCN(c2ncc(C(F)(F)F)cc2Cl)CC1)Nc1ccc2c(c1)OCO2	-4.94% (inactive)
Cc1cc(C)cc(NC(=S)NCCc2c[nH]c3ccccc23)c1	16.1% (active)
COC(C(=O)NCc1ccccc1C)c1ccccc1 (centres undefined)	-5.21% (inactive)
CCCCNC(=O)C[C@H]1C(=O)N(Cc2ccc(OC)cc2)C2=CCCC[C@@]21C(=O)OCC	-4.97% (inactive)
Cc1ccc(C2CC(c3cccc(NS(C)(=O)=O)c3)=NN2S(C)(=O)=O)cc1 (centres undefined)	-2.2% (inactive)
CCC(C)(C)c1ccc(Oc2ccc(NC(=O)COC(=O)C3=COCCO3)cc2)cc1	15.7% (active)
COc1cccc(NC(=O)C2c3cc(OC)c(OC)cc3C(=O)N(C)C2c2cccnc2)c1 (centres undefined)	1.58% (inactive)
Cc1c[nH]c2cccc(-c3ccc(Cl)cc3)c12	-9.67% (inactive)
CCOc1ccccc1C1CC(c2cccc(NS(C)(=O)=O)c2)=NN1C(=O)c1ccccc1 (centres undefined)	12.6% (active)
CCC[C@H]1C(=O)CC[C@@]23CCCN2C(=O)CCC[C@@H]13	-0.61% (inactive)
CCS(=O)(=O)Nc1ccc(C2=NN(S(=O)(=O)c3ccc(F)cc3)C(c3ccco3)C2)cc1 (centres undefined)	3.46% (inactive)
C=CCN(Cc1ccc2c(c1)OCO2)C(C#CC1CC1)C(C)(C)C (centres undefined)	-5.97% (inactive)
Fc1ccc2nc(COCc3nc4ccc(F)cc4[nH]3)[nH]c2c1	-1.4% (inactive)
CCOC(=O)c1cccc(NC(=O)CN(c2ccc(C)cc2)S(=O)(=O)c2c(C)noc2C)c1	7.3% (inactive)
CCN(Cc1ccccc1)S(=O)(=O)c1cc(C(=O)O)ccc1OC	0.35% (inactive)
COC(=O)c1cccc(Cn2ccc3ccc(-c4ccc5ccn(C(=O)c6ccccc6C)c5c4)cc32)c1	-5.84% (inactive)
CC1(C(=O)NCc2ccc3c(c2)OCO3)CCN1CCc1ccccc1 (centres undefined)	4.37% (inactive)
CN1C[C@]2(C=C3CCCCC3n3c(=O)n(-c4ccccc4)c(=O)n32)N=C1NC(=O)c1ccccc1 (some centres undefined)	-0.93% (inactive)
Nn1c(SCC(=O)Nc2ccc(S(N)(=O)=O)cc2)nnc1-c1n[nH]c2c1CCC2	-1.11% (inactive)
COC(=O)[C@H](C(C)C)N1CCc2nnn(Cc3ccc(C)cc3)c2-c2ccccc2S1(=O)=O	2.97% (inactive)
Cc1ccccc1C(=O)Nc1ccccc1Sc1ccccc1	10.4% (active)
Cn1c(=O)c2sccc2n(Cc2ccc(Br)cc2)c1=O	0.1% (inactive)
CN(C(=O)c1cccc(NC(=O)Cc2cccc([N+](=O)[O-])c2)c1)C1CCCCC1	10.3% (active)

SMILES	inhibition
C=CC(COCc1ccccc1)N(Cc1ccccc1)S(=O)(=O)c1ccccc1Br (centres undefined)	-0.15% (inactive)
CCOc1ccccc1NC(=O)NC1CCCCCCC1	2.55% (inactive)
COC(=O)C[C@@H]1CC[C@H]2[C@@H](COc3ccc(NS(=O)(=O)CC(F)(F)F)cc3C(=O)N2C)O1	-6.55% (inactive)
COC(=O)[C@]12C[C@H](CC(=O)NCc3ccccc3)C(=O)N(CCC3=CCCCC3)C1=C[C@H](C(C)C)O[C@@H]2C1CC1	6.48% (inactive)
O=C(c1ccccc1)c1ccc(-c2ccccc2C(=O)NC2CCCCN(Cc3ccc(Cl)cc3)C2=O)cc1 (centres undefined)	-0.61% (inactive)
CCOc1ccc(S(=O)(=O)NCCSc2ccccc2)cc1	6.1% (inactive)
O=S1(=O)c2ccc(Br)cc2OC[C@H](Cc2ccccc2)N1Cc1cn(Cc2ccccc2)nn1	-10.2% (inactive)
COc1cccc(CSc2nnc(-c3cccnc3)n2Cc2ccccc2)c1	-1.8% (inactive)
CNC(=O)c1[nH]cnc1C(=O)N[C@@H](CC(C)C)C(=O)OCc1ccccc1	1.89% (inactive)
CCOc1ccc(N2C(=O)CC(N(CCc3ccc(OC)c(OC)c3)C(=S)Nc3ccccc3)C2=O)cc1 (centres undefined)	9.32% (active) and 1.43% (inactive)
CCOC(=O)C1(Cc2ccccc2)CCN(Cc2cn(C(C)=O)c3ccccc23)CC1	-0.16% (inactive)
FC(F)(F)Oc1ccccc1C(c1nnnn1C1CCCCC1)N1CCN(C/C=C/c2ccccc2)CC1 (centres undefined)	9.77% (active)
Cc1ccc(-c2nc(CS(=O)(=O)CC(=O)NCc3ccc4c(c3)OCO4)c(C)o2)cc1	-1.45% (inactive)
CCOc1ccc(Nc2nc(Cc3nnc(SCC(=O)NC4CCCC4)n3C)cs2)cc1	-1.2% (inactive)
COc1ccc(CC(N)c2csc(NC(=O)NC(c3ccccc3)c3ccccc3)n2)cc1 (centres undefined)	8.79% (active)
CCCCC(=O)NNC(=S)NC(=O)C(c1ccccc1)c1ccccc1	1.95% (inactive)
O=C(Nc1cc(-c2ccccc2)nn1-c1ccccc1F)c1ccc([N+](=O)[O-])cc1	2.52% (inactive)
CN(C)S(=O)(=O)c1cccc(NC(=O)COC(=O)c2cc(=O)[nH]c(=O)[nH]2)c1	0.24% (inactive)
CCn1c(SCC(C)=O)nc2sc3c(c2c1=O)CCCC3	-1.68% (inactive)
CC12C(=O)N(c3ccccc3)C(=O)C1C(c1ccccc1)N1CCCN12 (centres undefined)	0.41% (inactive)
CSc1ccc(CNC(=O)c2ccc(NC(=O)C3=CSCCO3)cc2)cc1	0.22% (inactive)
CCN1C(=O)[C@H]2[C@@H](c3ccc(C(F)(F)F)cc3)N[C@]3(CCCN(Cc4ccc(Br)cc4)C3=O)[C@H]2C1=O	0.02% (inactive)
COc1ccc(-n2c(SCC(=O)Nc3ccc4cn[nH]c4c3)nnc2-c2cccnc2)cc1	2.47% (inactive)
CCn1c(=O)n2n(c1=O)[C@@]1(C=C3CCCC[C@H]32)N=C(NC(=O)c2ccccc2)N(Cc2ccccc2)[C@H]1Cc1ccccc1	5.91% (inactive)
Cc1ccc(C)c(NC(=O)CCS(=O)(=O)c2ccccc2)c1	-3.15% (inactive)
Cc1ccc(NC(=O)c2cc(C)nn2-c2ccccc2)c(C)c1	3.11% (inactive)
O=C1CCC(C(=O)OCC(=O)Nc2ccc(OC(F)F)cc2)=NN1	5.95% (inactive)

SMILES	inhibition
O=[N+]([O-])c1ccc(N2CCN(S(=O)(=O)c3ccc4ccccc4c3)CC2)cc1NCc1ccco1	-3.62% (inactive)
COc1ccc(-c2cc(C3CCN(c4ncccc4[N+](=O)[O-])CC3)[nH]n2)cc1	9.29% (active)
CCOC(=O)[C@]12CCCCC/C=C\1N(Cc1ccc(OC)cc1)C(=O)[C@H]2CC(=O)NCCCN1CCCC1=O	5.47% (inactive)
COc1ccc(Cl)cc1NC(=O)c1cccc(N2C(=O)C3CC=CCC3C2=O)c1 (centres undefined)	-4.89% (inactive)
CC(=O)Nc1ccc(S(=O)(=O)N2CCN(CCCOc3cc(C)ccc3C)CC2)cc1	9.18% (active)
O=C1CSC(c2ccc(Cl)cc2)N1 (centres undefined)	-1% (inactive)
COc1ccc(C2(CNC(=O)Cc3ccc(OC)c(OC)c3)CCCC2)cc1	0.4% (inactive)
Cc1ccccc1CN1CCCCC(NC(=O)c2cccc(C#N)c2)C1=O (centres undefined)	-3.86% (inactive)
O=C1[C@H]2[C@@H](c3ccc(C(F)(F)F)cc3)N[C@]3(CCCN(Cc4ccc(Br)cc4)C3=O)[C@H]2C(=O)N1Cc1ccccc1	13.7% (active)
CCOC(=O)N1CCN(C(=O)C[C@H]2C[C@@]3(C(=O)OC)C(=C[C@H](C(C)(C)C)O[C@@H]3C)N(Cc3ccc(Cl)cc3Cl)C2=O)CC1	2.67% (inactive)
COC(=O)C12C=C3CC(c4ccccc4)=C3C(=O)N1Cc1[nH]c3ccccc3c1C2 (centres undefined)	-5.87% (inactive)
COc1ccc(C(=O)C2CCCN(S(=O)(=O)c3cccc(C)c3)C2)c(C)c1 (centres undefined)	12.6% (active)
CCCCN=C1N/C(=C\c2ccco2)C(=O)N1c1ccccc1	-3.3% (inactive)
CCCCNC(=O)C[C@@H]1C(=O)N(CCc2ccc(Cl)cc2)C2=CCCC[C@]21C(=O)OCC	-1.53% (inactive)
COc1ccc(C(=O)Nc2ccc3nc(N4CCCCC4)cc(C)c3c2)cc1OC	-7.57% (inactive)
COc1ccc(Cn2cc(CN3CCS(=O)(=O)N(Cc4ccc(-c5cccc(Cl)c5)cc4)C(C)C3=O)nn2)cc1 (centres undefined)	10% (active)
C=CCOc1ccc(/C=N/n2cncn2)cc1OC	-11.9% (inactive)
O=S(=O)(Oc1ccccc1C(=S)N1CCOCC1)c1ccc(Cl)cc1	-1.11% (inactive)
COC(=O)c1ccccc1-n1cc(COC(=O)NCCc2ccccc2)nn1	-7.96% (inactive)
COc1ccc(/C=C/C(=O)OCC(=O)N2CCN(S(=O)(=O)c3ccc(C)cc3C)CC2)cc1OC	-6.61% (inactive)
CCOC(=O)c1csc(NC(=O)C2CCCN(S(=O)(=O)c3ccc(Cl)s3)C2)n1 (centres undefined)	1.07% (inactive)
O=C(CC(=O)N/N=C\c1cccc(Cl)c1Cl)NCc1ccccc1	-1.85% (inactive)
CC(=O)Nc1nc2ncccn2c1-c1ccc(C(F)(F)F)cc1	-266% (inactive)
C/C(Cl)=C\Cn1c(Nc2cccc(C)c2)nc2c1c(=O)n(C)c(=O)n2C	1.3% (inactive)
CN[C@H]1C[C@H]2c3cc(N4CCOCC4)ccc3CCN2C[C@H]1[C@H](C)O	-6.65% (inactive)
